Assay outcomes (PubChem BioAssay)
TRPV1 PAM = HTS Assay for Compounds that Act as Potentiators of the Vanilloid Receptor 1. Transient receptor potential cation channel subfamily V member 1 (Homo sapiens), Q8NER1. TRPV1-expressing cells, Fluo-8 calcium influx, capsaicin EC20 potentiation. potentiation, % at 8.33 µM. 320,000 compounds, 0.02% hits. AID 540277, 2011; in the data active = potentiation above about 80%; inconclusive = between about 30% and that limit
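Fluo-8 calcium influx in TRPV1-expressing cells, kinetic read (ex 480/em 520 nm). Compound added and read 3 min for agonist activity, followed by capsaicin at EC20 final and 2 min further read for enhancement.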
KCNH2 WT inh = qHTS for Inhibitors of KCHN2 3.1: Wildtype qHTS | Voltage-gated inwardly rectifying potassium channel KCNH2 (Homo sapiens), Q12809 | U2OS, BacMam KCNH2, thallium flux FluxOr; stronger effect = lower value | activity change, % at 1.84 µM | 340,000 compounds, 0.37% hits | AID 720551, 2013;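 active = maximum activity change below -70%; inconclusive = maximum activity change between -70% and -50%; inactive = maximum activity change above -50%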
Target sequence (Q12809 whole entry, looked up): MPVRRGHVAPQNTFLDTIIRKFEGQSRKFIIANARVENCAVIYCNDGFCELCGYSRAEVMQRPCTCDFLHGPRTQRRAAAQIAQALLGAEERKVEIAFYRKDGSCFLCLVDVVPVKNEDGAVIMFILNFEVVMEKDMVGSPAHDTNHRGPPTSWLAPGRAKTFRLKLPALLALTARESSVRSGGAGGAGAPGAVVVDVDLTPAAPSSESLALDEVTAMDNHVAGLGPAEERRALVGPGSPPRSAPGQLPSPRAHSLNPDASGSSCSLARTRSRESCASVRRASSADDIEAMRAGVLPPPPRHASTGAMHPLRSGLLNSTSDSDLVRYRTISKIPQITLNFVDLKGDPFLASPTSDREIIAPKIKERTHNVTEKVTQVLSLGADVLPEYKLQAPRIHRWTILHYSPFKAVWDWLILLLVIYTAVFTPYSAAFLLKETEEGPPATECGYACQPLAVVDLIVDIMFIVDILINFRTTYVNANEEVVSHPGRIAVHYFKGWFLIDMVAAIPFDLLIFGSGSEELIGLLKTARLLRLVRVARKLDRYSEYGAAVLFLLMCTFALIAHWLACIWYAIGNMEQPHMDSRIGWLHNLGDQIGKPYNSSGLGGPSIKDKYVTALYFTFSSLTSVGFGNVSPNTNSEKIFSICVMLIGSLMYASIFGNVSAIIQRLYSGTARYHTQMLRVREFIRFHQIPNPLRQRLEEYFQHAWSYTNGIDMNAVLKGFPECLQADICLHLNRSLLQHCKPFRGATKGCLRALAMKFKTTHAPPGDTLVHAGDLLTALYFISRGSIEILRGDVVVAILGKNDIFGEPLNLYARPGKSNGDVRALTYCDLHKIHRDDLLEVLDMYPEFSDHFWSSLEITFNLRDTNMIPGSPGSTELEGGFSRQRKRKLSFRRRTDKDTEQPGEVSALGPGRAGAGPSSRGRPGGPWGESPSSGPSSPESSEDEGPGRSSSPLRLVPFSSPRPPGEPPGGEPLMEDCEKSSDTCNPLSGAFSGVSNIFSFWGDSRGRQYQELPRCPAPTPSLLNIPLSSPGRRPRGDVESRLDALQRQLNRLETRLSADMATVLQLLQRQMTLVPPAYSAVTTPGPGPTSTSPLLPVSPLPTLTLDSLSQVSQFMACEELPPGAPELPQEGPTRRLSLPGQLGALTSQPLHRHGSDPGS
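U2OS cells transduced with wild-type KCNH2 virus are loaded with FluxOr dye for 45 min, and thallium flux is measured in kinetic reads before and after stimulation buffer. Rate constants are normalized to DMSO controls.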
TRPV1 ag = HTS Assay for Compounds that Act as Agonists of the Vanilloid Receptor 1 | TRPV1-expressing cells, Fluo-8 calcium influx, agonist mode | activation, % at 8.33 µM | 320,000 compounds, 0.19% hits; in the data active = activation above about 80%; inconclusive = between about 30% and that limit
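Cells expressing TRPV1 were dye-loaded with Fluo-8 and read kinetically: 10 s baseline, 3 min after compound (agonist portion), then 2 min after EC20 capsaicin (allosteric enhancer portion). Calcium-bound dye fluorescence at 480/520 nm.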
KCNH2 3.1 block = qHTS for Inhibitors of KCHN2 3.1: Mutant qHTS; U2OS KCNH2 3.1, thallium flux FluxOr; stronger effect = lower value; activity change, % (tested at about 1.8 µM); 340,000 compounds, 0.95% hits; AID 720553, 2013;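 active = maximum activity change below -70%; inconclusive = maximum activity change from -70% to -50%; inactive = maximum activity change above -50%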;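 also: thallium influx rate constant from kinetic fluorescence after stimulation buffer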
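Steps: virus added to U2OS suspension (4 h, RT, dark); medium with 10% FBS added, cells plated, 37 C overnight; FluxOr/Red40 loading buffer 45 min RT; stimulation buffer, 2 min kinetic read; rate constant normalized.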
Each line names hits and unclear results; the compound was inactive in the other large screens. Only some compounds are listed: those with a hit (about 1.3% of all), similar ones and a draw of the others.

CCOc1ccc(CN2CCN(Cc3nc(C(C)C)cs3)CC2CCO)cc1 (stereo unspecified)	KCNH2 3.1 block -96 (no result: KCNH2 WT inh)
Cc1ncsc1CCC(=O)N1CCCC(Nc2ccc(C(C)C)cc2)C1 (stereo unspecified)	TRPV1 ag 84
O=C(CSc1ccccc1F)NCC1(N2CCCCC2)CCCCC1	none
CCOC(=O)C1CCN(C(=O)c2ccccc2N(C)S(C)(=O)=O)CC1	KCNH2 3.1 block -91
COc1ccc(N2CCN(Cc3nc(N)nc(Nc4ccccc4OC)n3)CC2)cc1	none
CC(Nc1ccc2ccccc2c1)C(=O)N/N=C/c1ccncc1 (stereo unspecified)	none
CS(=O)(=O)N1Cc2ccccc2CC1C(=O)O (stereo unspecified)	KCNH2 3.1 block -95
Cc1c(Cl)cccc1Nc1nc(N)nc(CN2CCc3ccccc3C2)n1	none
O=C(COC(=O)C1CCN(c2ccc(C(F)(F)F)cn2)CC1)Nc1ccc(Cl)cn1	none
CC(Oc1ccc(C#N)cc1)C(=O)N1CC=C(c2ccccc2)CC1 (stereo unspecified)	none (no result: TRPV1 PAM, TRPV1 ag)
COc1ccc(C)cc1S(=O)(=O)N1CCC(C(=O)NCCC2=CCCCC2)CC1	none
C=CCN=c1scc(-c2ccc3c(c2)NC(=O)CO3)n1/N=C(\C)c1ccccn1	KCNH2 3.1 block -95
O=C(Nc1ccc(-c2nc3ncccc3o2)cc1)c1ccco1	KCNH2 3.1 block -81
CCc1ccc2nc(N(CCCN(C)C)C(=O)c3ccc(S(=O)(=O)N(C)C4CCCCC4)cc3)sc2c1	KCNH2 3.1 block -72
Cc1cc(N/C=C\c2nnnn2-c2ccc(F)cc2)no1	KCNH2 WT inh -121
COc1ccccc1Nc1nc(N)nc(CN2CCCCC2)n1	none
Cc1cccc(C)c1Nc1nnc(SCC(=O)NC(=O)c2cccn2C)s1	none
O=C(Nc1ccc(F)cc1)c1cc2ccccc2o1	TRPV1 ag 98
Cc1oc(-c2ccccc2Cl)nc1CN1CCCC1c1ccc(F)cc1 (stereo unspecified)	TRPV1 ag inconclusive
OC(CN1CC=C(/C=C/c2ccc(Br)cc2)CC1)c1ccccc1 (stereo unspecified)	KCNH2 3.1 block -92.7
CC(=O)N1CCOc2cc(S(=O)(=O)Nc3cccc(C(F)(F)F)c3)c(Cl)cc21	none (no result: KCNH2 WT inh, KCNH2 3.1 block)
CC(=O)N1CCN(c2ccccc2NC(=O)c2cc(Br)ccc2Cl)CC1	none
O=C(NCc1cccnc1)c1ccc(CS(=O)(=O)Cc2ccc(Cl)cc2)o1	none
Cc1nn(Cc2ccc(Cl)cc2)c(C)c1NC(=O)c1noc2c1CCc1ccccc1-2	TRPV1 PAM inconclusive
Cc1ccccc1C(=O)N1CCC(C(=O)N2CCCc3ccccc32)CC1	none
CCCCCOc1ccc(CSC(=N)N)cc1[N+](=O)[O-]	KCNH2 3.1 block -96
Nc1nc(N2CCN(C(=O)c3ccco3)CC2)nc2ccc(Br)cc12	KCNH2 3.1 block -89.0 (no result: KCNH2 WT inh)
C=CCn1c(SCC(=O)N2CCN(C(=O)c3ccco3)CC2)nc2sc(CC)cc2c1=O	KCNH2 WT inh -109, KCNH2 3.1 block inconclusive
N=c1oc2c3c4c(cc2cc1C(=O)Nc1ccccc1)CCCN4CCC3	KCNH2 WT inh -223.0, TRPV1 ag 83.7, KCNH2 3.1 block -85.0
CCN1CCN(C(c2ccc(OC)cc2)C(O)C(=O)c2c[nH]c3ccccc23)CC1 (stereo unspecified)	KCNH2 WT inh -104.1, KCNH2 3.1 block -99.0
O=C(CNC(=S)N(CCCN1CCOCC1)Cc1cccs1)NCc1ccc(Cl)cc1	KCNH2 WT inh -83.7, KCNH2 3.1 block -83.0
O=C(CCc1ccccc1)N1CCCC(Nc2ccc(F)cc2)C1 (stereo unspecified)	TRPV1 ag 87
N=c1c(C(=O)NC2CCCCC2)cc2c(=O)n3ccccc3nc2n1CCc1ccccc1	KCNH2 WT inh inconclusive, KCNH2 3.1 block -79
Cc1ccc(-n2nc(C)c3c(C)c(CCC(=O)NCc4ccco4)c(C)nc32)cc1	TRPV1 ag 82
CN(c1ccccc1)S(=O)(=O)c1cccc(NC(=O)Cn2cnc3ccccc3c2=O)c1	TRPV1 PAM 82
COC(=O)c1ccc(-n2c(C)cc(C(=O)CSc3ccc(NC(C)=O)cc3)c2C)cc1	KCNH2 3.1 block -120
CCOCC(=O)N1CCN(c2ccc([N+](=O)[O-])cc2)CC1	KCNH2 WT inh -95, KCNH2 3.1 block -73
CCn1c(=O)c(C(C)=O)nc2ccccc21	none
COc1ccc(/C=C/c2c([N+](=O)[O-])c(=O)n(C)c(=O)n2C)c(OC)c1OC	none
CCN(CC(=O)NCc1cccs1)C(=O)c1cccc(S(=O)(=O)N(CC)c2ccccc2)c1	none (no result: TRPV1 PAM, TRPV1 ag)
CC(C)c1ccc(NC2CCCN(C(=O)c3ccnc(Cl)c3)C2)cc1 (stereo unspecified)	TRPV1 ag 91
COC(=O)c1cc(NC(=O)Cc2ccccc2[N+](=O)[O-])cc(C(=O)OC)c1	TRPV1 ag 83
Cc1ccc2oc(=O)cc(CN3CCCCC3)c2c1	none
COC(=O)Cn1ccc(N(C)C)c(C#N)c1=O	none
COCCCN(C(=O)C1=COCCO1)c1c(N)n(Cc2ccccc2)c(=O)[nH]c1=O	none (no result: TRPV1 PAM, TRPV1 ag)
COc1cc(N)c(Cl)cc1C(=O)N[C@H]1CCN(CCCOc2ccc(F)cc2)C[C@H]1OC	KCNH2 WT inh -70, KCNH2 3.1 block -84
COc1ccc(-c2c(-c3ccsc3)oc(=O)c3cc(OC)c(OC)cc23)cc1	none
Cc1ccc(N2CCN(C(=O)c3ccccc3NC(=O)c3ccccc3C(=O)O)CC2)cc1	KCNH2 WT inh -72
COC(=O)c1oc2ccccc2c1NC(=O)/C=C/C(=O)O	KCNH2 3.1 block -74
COc1ccc(Cc2nnc(NS(=O)(=O)c3ccc([N+](=O)[O-])cc3)s2)cc1	none
COc1ccc(CN2C3CCCC2CC(NC(=O)Nc2ccccc2)C3)cc1 (stereo unspecified)	none
Cc1ccc(C(=O)OCC(=O)N2CCCCCC2)c(O)c1	none
Cc1cccc(N(Cc2ccccc2)C(=O)c2ccccc2S(C)(=O)=O)c1	none
O=C(NCc1ccc(C(F)(F)F)cc1)C1CC(c2ccccc2C(F)(F)F)=NO1 (stereo unspecified)	TRPV1 PAM inconclusive
COc1ccc(NC(=O)CN2C(=O)COc3ccc(S(=O)(=O)N4CCOCC4)cc32)cc1Cl	none
CCCCCn1c(=O)c(C(=O)c2ccccc2)nc2ccccc21	KCNH2 WT inh -120, TRPV1 ag inconclusive, KCNH2 3.1 block -78
COc1cccc(CN2CCN(Cc3cc4ccccc4o3)CC2CCO)c1 (stereo unspecified)	none
O=C(CC1OC(=O)c2ccccc21)NNC(=O)c1ccc(F)cc1 (stereo unspecified)	none
CCOc1ccc2nc(N3CCCC(C(=O)N4CCN(CC)CC4)C3)sc2c1 (stereo unspecified)	KCNH2 3.1 block -86 (no result: TRPV1 PAM, TRPV1 ag)
